From PubChem BioAssay
An excerpt weighted towards active compounds, which were near 7% of everything screened.
ADAM10 inh – human ADAM10 inhibitors, primary screen, biochemical, QFRET, HTS. Disintegrin and metalloproteinase domain-containing protein 10 (Homo sapiens), O14672. recombinant ADAM10, EDANS/DABCYL FRET peptide cleavage, 3 h. inhibition, % at 7 µM. 370,000 compounds, 0.62% hits;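 active = inhibition above a per-campaign cutoff equal to the mean of compounds falling between control-based bounds plus 3 SD, cut at about 20% in these data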;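 also: 0% = DMSO wells while the 100% control is not disclosed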
Target sequence (O14672 214-748 limits assumed): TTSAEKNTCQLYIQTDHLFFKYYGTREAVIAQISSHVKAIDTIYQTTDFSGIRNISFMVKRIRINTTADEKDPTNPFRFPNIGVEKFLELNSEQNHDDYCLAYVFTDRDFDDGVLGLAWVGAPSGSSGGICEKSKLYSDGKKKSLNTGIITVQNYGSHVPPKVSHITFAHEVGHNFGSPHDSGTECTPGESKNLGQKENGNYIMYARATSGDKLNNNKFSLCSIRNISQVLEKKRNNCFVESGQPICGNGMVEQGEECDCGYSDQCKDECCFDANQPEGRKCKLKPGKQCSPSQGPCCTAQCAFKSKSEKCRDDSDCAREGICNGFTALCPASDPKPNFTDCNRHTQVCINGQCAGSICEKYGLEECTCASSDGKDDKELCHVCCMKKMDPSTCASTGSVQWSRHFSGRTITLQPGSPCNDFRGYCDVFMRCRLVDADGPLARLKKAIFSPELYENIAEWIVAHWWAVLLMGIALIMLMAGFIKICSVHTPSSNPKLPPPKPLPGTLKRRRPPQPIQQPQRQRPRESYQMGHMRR
AHR activator – AHR activators, primary screen, cell-based, luminescence, luciferase reporter, human; Aryl hydrocarbon receptor (Homo sapiens), P35869; AHR-responsive luciferase reporter cells; activation, % at 5 µM; 320,000 compounds, 2.5% hits; AID 2796, 2010; in the data active = activation above about 47%;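 also: 0% = vehicle wells and 100% = reference agonist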
rCAG binder – binders of r(CAG) RNA repeats, primary screen, biochemical, fluorescence | r(CAG) RNA repeat, TO-PRO-1 dye displacement fluorescence | inhibition, % at 3 µM | 370,000 compounds, 1.3% hits | AID 651821, 2012;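 active = inhibition above the plate cutoff, the mean of all test compounds on that plate plus 3 SD, cut at about 35% in these data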;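 also: 0% = DMSO alone and 100% = 100 µM mitoxantrone as full dye displacement; higher means more dye released from RNA so lower well fluorescence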
ADAM17 inh – ADAM17 inhibitors, primary screen, biochemical, QFRET; recombinant ADAM17, EDANS/DABCYL FRET peptide cleavage; Disintegrin and metalloproteinase domain-containing protein 17 (Homo sapiens), P78536; 370,000 compounds, 0.83% hits; inhibition, % at 6.95 µM; AID 720648, 2013;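 active = inhibition above the mean of compounds lying between control limits plus 3 SD, set per campaign, cut at about 8.5% in these data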;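 also: 0% = DMSO-only wells as the low control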
KLK7 zymogen act – proKLK7 zymogen activators, primary screen, biochemical, fluorescence intensity. AID 652039, 2013. 370,000 compounds, 0.9% hits. purified proKLK7, EDANS-DABCYL substrate fluorescence; 100% is mature enzyme control, 0% vehicle. Kallikrein-7 (Homo sapiens), P49862. activation, % at 7 µM;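 active = activation above the mean of all tested compounds plus 3 SD, computed per campaign excluding outliers beyond control limits, cut at about 13% in these data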
GRIN3A LBD mod – binders of NR3A ligand-binding domain, primary screen, biophysical, differential scanning fluorimetry, uHTS; Glutamate receptor ionotropic, NMDA 3A (GRIN3A) ligand-binding domain; NR3A LBD differential scanning fluorimetry, Tm shift; 0% = protein alone, 100% = glycine-bound protein; Tm shift relative to glycine control, % at 25 µM; 340,000 compounds, 2.5% hits; AID 1259313, 2017;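 active = melting temperature shift of at least 10% of the positive control shift, at one fixed dose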
An asterisk follows results filed as active; i = inactive; / = no result given.

SMILES	ADAM10 inh	AHR activator	rCAG binder	ADAM17 inh	KLK7 zymogen act	GRIN3A LBD mod
COC(=O)c1cc(-c2cccc3c2sc2ccccc23)c(=O)n2c1CCC2	-20.2	/	8.7	-9.3	-14.1	/
CC1Cc2ccccc2N1C(=O)CSc1nnc2c(n1)[nH]c1ccc(F)cc12 (stereo not drawn)	3.5	18.0	6.2	-3.0	0.9	22.2*
O=C(OCC(=O)N1CCN(c2ccccc2)CC1)c1ccc2ccccc2n1	10.8	9.8	-3.6	-1.1	0.1	14.2*
COc1cccc(/C=N/NC(=O)c2cc3c(OC)c(OC)ccc3[nH]2)c1OC	1.9	/	0.3	1.5	1.4	-10.1
COc1ccc(N2C(=O)C(CC(=O)Nc3ccc(Cl)cc3)N(NC(=O)c3cccc(F)c3)C2=S)cc1 (stereo not drawn)	12.5	2.4	13.0	2.8	0.2	16.1*
O=C(NNC(=O)c1cc2ccccc2[nH]1)OCc1ccccc1	-5.6	66.3*	-0.3	-3.0	-0.4	-3.6
O=C(Nc1ccc(N2CCCCC2)cc1)c1ccc2ccccc2n1	1.1	63.1*	-0.8	-4.0	-0.3	-0.6
O=C(Nc1ccc(NC(=O)c2sc3ccccc3c2Cl)cc1)c1ccco1	-8.3	4.0	3.7	-1.8	-5.0	28.6*
COc1ccc(NC(=S)c2ccc(N(C)C)cc2)cc1	-39.1	-4.1	-1.2	-17.3	0.4	-2.7
O=C(N/N=C/c1ccc([N+](=O)[O-])o1)c1cn(-c2ccccc2)nc1-c1ccc(Cl)cc1	0.8	9.0	7.9	-0.3	-0.5	33.6*
COc1ccc(/C=C2\CC3(OC(=O)c4ccccc4)CCCN2C3)cc1 (stereo not drawn)	11.1	/	-0.8	7.2	-0.5	/
CC(=O)OC[C@H]1O[C@H](C#Cc2ccc(C(C)(C)C)cc2)C=C[C@H]1OC(=O)Nc1ccccc1	-4.0	/	7.0	-0.1	-0.6	/
COc1cccc(N=Nc2ccc3ccccc3c2O)c1	-6.0	78.0*	5.4	-4.8	0.7	-6.2
COc1ccc2c(c1)CO[C@H]([C@H](O)CO)[C@H]2/C=C/c1ccccc1	-7.5	/	3.5	-0.2	-0.2	/
COc1ccccc1NC(=O)OC1CCC12CCCCC2 (stereo not drawn)	-10.9	/	2.0	-3.1	0.4	/
Clc1ccc2nc(CSc3nnc(-c4c[nH]c5ccccc45)o3)cn2c1	-5.8	/	2.4	-7.9	0.6	-7.1
CC1=NN(c2nc(-c3ccc(C)cc3)cs2)C(=O)C1N=Nc1ccccc1O (stereo not drawn)	6.4	50.6*	25.1	-0.2	-0.2	10.6*
S=C(Nc1cccc2ccccc12)Nc1cccc2ccccc12	-167.0	/	9.6	-38.6	-11.8	-9.4
COc1ccc(OC)c(C(=O)COC(=O)c2ccc([N+](=O)[O-])o2)c1	0.2	0.2	1.5	-0.9	2.1	1.8
Cc1noc(NS(=O)(=O)c2ccc(NC(=O)C(C)C)cc2)c1C	-4.0	5.1	1.7	-3.2	0.0	0.4
CN1C(=O)[C@@]2(C3=C(CCCC3=O)OC3=C2C(=O)CC(C)(C)C3)c2ccccc21	-2.5	/	3.4	-1.8	0.3	/
CC(=O)OCCc1[nH]c2ccccc2c1C	-3.7	6.8	0.3	-1.6	0.1	2.8
O=C(N/N=C/c1cc([N+](=O)[O-])ccc1O)C12CC3CC(CC(C3)C1)C2	-5.9	2.4	0.3	-6.1	0.2	-4.3
O=C1C(C=Nc2ccccc2O)=C(O)c2ccccc21	-5.3	43.3	12.7	-1.3	1.0	-1.9
CC(=O)c1ccc2c(c1)C1C=CCC1C(C(=O)O)N2 (stereo not drawn)	11.2	/	96.1*	3.9	-1.1	-0.6
SMILES	ADAM10 inh	AHR activator	rCAG binder	ADAM17 inh	KLK7 zymogen act	GRIN3A LBD mod
Cc1ccc(NC(=O)c2nnn(CC(=O)Nc3ccccc3)c2N)cc1C	-3.6	48.0*	8.2	-4.3	-0.5	-5.6
Cc1ccc(N2CC(=O)N(NC(=O)Nc3ccc(Cl)c(Cl)c3)CC2=O)cc1	7.5	-1.1	2.4	-1.6	0.0	13.3*
Cc1ccc(-c2nc3cccnc3s2)cc1NC(=O)c1ccco1	-7.9	41.9	9.9	-0.4	-0.3	-0.9
O=C(Nc1nccs1)c1sc2ccccc2c1Cl	-10.2	47.5*	-0.4	-6.5	0.2	-19.4
O=C(OCc1cn(Cc2ccc(F)cc2F)nn1)N1CCCC1	-15.1	/	2.5	-6.2	0.3	/
COc1ccc(N/N=C(\C#N)C(=N)SCc2ccccc2)cc1	7.6	/	4.9	4.4	0.2	29.0*
Oc1cccc(CN2CCN(c3ncc(Cc4ccccc4)cn3)CC2)c1	3.1	/	4.6	8.5	0.2	/
O=C(N/N=C/C(Br)=C/c1ccccc1)c1cc(-c2ccco2)[nH]n1	-1.8	9.0	26.4	-1.2	-0.8	22.2*
Cc1cc(NC(=S)NC(=O)C2CC2)ccc1Br	6.3	105.6*	0.3	3.2	0.0	-11.4
CC(C)N1CCCCC(NC(=O)c2ccc(Br)cc2)C1=O (stereo not drawn)	-0.7	/	4.1	-6.0	0.7	/
Cc1c(C)c2ccc(OCC(=O)Nc3ccccc3C(N)=O)cc2oc1=O	-14.9	-0.5	-1.2	-5.3	0.7	-2.4
O=C1[C@@H](C2CCCCC2)[C@@H]2c3ccccc3C=NN2[C@@H]2c3ccccc3C=NN12	-5.3	/	2.6	-1.6	0.0	/
O=C(CSCC(=O)NN=Cc1ccccc1O)NN=Cc1ccccc1O	-39.5	/	0.0	-12.6	-23.0	25.5*
COCCC(=O)N1CCC(Oc2ccc(C(=O)N3C[C@H]4CC[C@H]3C4)cc2)CC1	4.2	0.2	-7.3	-1.4	0.0	0.8
CCOC(=O)[C@]12CCCC=C1N(CCC1=CCCCC1)C(=O)[C@H](CC(=O)NCC1CCCCC1)C2	-2.0	/	2.8	-2.6	0.6	/
COc1cc2cc(C(=O)Nc3ccccc3)c(N)nc2cc1OC	i	48.4*	18.1	-248.6	7.8	2.2
C=CCc1c(C)nc(-c2ccccc2)nc1N/N=C/c1ccncc1	-6.0	61.4*	-7.5	-0.9	0.6	1.5
Oc1c(Cl)cc(Cl)cc1CNc1ccccn1	9.8	/	4.7	4.4	0.1	-3.8
O=C(Nc1ccc(Cl)c(Cl)c1)C1CCCN1S(=O)(=O)c1cccc2cccnc12 (stereo not drawn)	5.5	/	5.7	4.7	0.0	/
